From PubChem
phage Ecoli inh: growth loss of phage-infected E. coli, primary screen, RecBCD inhibitor project, absorbance, with phage, HTS; inhibition, % at 11.9 µM; 360,000 compounds, 0.26% hits; in the data active = inhibition above about 11%
E coli growth-1: E. coli growth inhibition, primary screen, OD600; Escherichia coli growth, 23 h; hits give low values; OD600 absorbance (no concentration beside the values); 330,000 compounds, 0.21% hits; AID 1053175, 2014;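 active = OD600 absorbance below the run mean of sample wells minus 3.6 SD, in any replicate, cut at about 0.56 in these data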
E coli growth-2: E. coli V3065 growth inhibition, primary screen, counter-screen for AddAB inhibitor project, absorbance, OD600 | 18 h | inhibition, % at 11.9 µM | 330,000 compounds, 0.27% hits;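 active = inhibition above the campaign's mean inhibition across all tested compounds plus 3 SD, cut at about 9.9% in these data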;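 also: uninfected addAB+ strain grown without phage in ampicillin broth; 0% = DMSO wells and 100% = ciprofloxacin 0.95 µg/ml wells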
Tat transport: E. coli Tat export inhibitors, primary screen, MC4100, TorA-mCherry reporter, fluorescence, single point. 340,000 compounds, 0.036% hits. inhibition, % at 10 µM;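 active = mean replicate inhibition at least 50% and at least half of replicates individually reaching 50%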;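 also: exported cargo escapes ClpAP degradation while cytoplasmic cargo is degraded and loses fluorescence; 0% = median of neutral control wells and 100% = median of NaSCN control wells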
AddAB inh: growth inhibition of E. coli expressing H. pylori AddAB, primary screen, AddAB inhibitor project, absorbance | inhibition, % at 11.9 µM | 330,000 compounds, 0.29% hits; in the data active = inhibition above about 12%;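 also: 0% = vehicle wells of infected cells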
AddAB conf: growth loss of phage-infected E. coli expressing H. pylori AddAB, confirmation, AddAB inhibitor project, absorbance, E. coli V3065, T4 phage, triplicate | shares compounds with AddAB inh | OD; T4 phage with gene 2 nonsense mutations | inhibition, % at 11.9 µM | 880 compounds, 64% hits;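 active = mean inhibition above a set limit taken from the earlier primary screen, cut at about 13% in these data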;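 also: higher means less bacterial growth since AddAB block lets phage replicate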
RecBCD counter: growth loss of RecBCD+ E. coli with mutant T4 phage, counter-screen for AddAB inhibitor project, absorbance, V66 E. coli; shares compounds with AddAB inh; OD growth; inhibition, % at 11.9 µM; 880 compounds, 73% hits;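 active = mean inhibition above the mean of solvent-only control wells plus 3 SD, cut at about 4% in these data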;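 also: optical density read after an 18 h incubation at 37 °C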
Bact viability: bacterial viability inhibition counter-screen, confirmation, counter-screen for AddAB inhibitor project, absorbance; absorbance (AddAB counterscreen); 880 compounds, 35% hits; inhibition, % at 11.9 µM; shares compounds with AddAB inh; in the data active = inhibition above about 25%
RecBCD conf: growth loss of phage-infected RecBCD+ E. coli, confirmation, RecBCD inhibitor project, absorbance, E. coli V66, T4 gene 2 phage; shares compounds with phage Ecoli inh; inhibition, % at 11.9 µM; 890 compounds, 45% hits; E. coli V66 + T4 2- phage, growth OD; AID 651982, 2013;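 active = mean inhibition over triplicates exceeding the hit threshold derived in the original primary screen, cut at about 11% in these data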
Ecoli viability: E. coli viability inhibition, counter-screen for RecBCD inhibitor project, absorbance, high throughput. shares compounds with phage Ecoli inh. AID 651983, 2013. inhibition, % at 11.9 µM. absorbance (OD) growth. 890 compounds, 29% hits; in the data active = inhibition above about 20%;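 also: E. coli strain V66 grown with compound alone and no phage infection; 0% = bacteria with DMSO vehicle only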
AddAB phage OD: growth loss of phage-infected AddAB-carrying E. coli, confirmation, counter-screen for RecBCD inhibitor project, absorbance, E. coli V3065, T4 phage | shares compounds with phage Ecoli inh | E. coli expressing H. pylori AddAB + T4 phage, OD growth; gene 2 mutant T4, recBCD-deleted host | inhibition, % at 11.9 µM | 890 compounds, 45% hits | AID 651984, 2013;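 active = mean inhibition above the solvent-only control wells' mean plus 3 SD, cut at about 22% in these data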;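 also: higher means less bacterial growth from phage killing when AddAB is blocked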
* hit, by the source's call; / = no result shown; ! = a repeat was not active. Sampled rows, rich in hits. Any-hit rate of the full collection: about 0.5%.

SMILES | phage Ecoli inh | E coli growth-1 | E coli growth-2 | Tat transport | AddAB inh | AddAB conf | RecBCD counter | Bact viability | RecBCD conf | Ecoli viability | AddAB phage OD
C/C(=N/NC(=O)c1cc2ccccc2cc1O)C1C(=O)c2ccccc2C1=O | 11* | / | 9 | 7 | 9 | / | / | / | 5 | 7 | 3
NC(=NCCCCCCN=C(N)/N=C(\N)Nc1ccc(Cl)cc1)/N=C(\N)Nc1ccc(Cl)cc1 | 106*! | / | 105* | 156*! | 103* | 100* | 101* | 100* | 104* | 105* | 104*
CO[C@@]1(NC(=O)CSCC#N)C(=O)N2C(C(=O)O)=C(CSc3nnnn3C)CSC21 (some centres not stated) | / | 0.6 | / | / | / | / | / | / | / | / | /
CCC(=O)NC(c1cccs1)c1cc(Cl)c2cccnc2c1O (configuration not stated) | 26* | 0.71 | 26* | -4 | 23* | 25* | 22* | 16 | 14* | 21* | 21
Cc1cc(C(=O)N/N=C/c2cccs2)n[nH]1 | 3 | / | 1 | 1 | 4 | / | / | / | / | / | /
CCOc1ccc(NC(=S)NCc2nc3ccccc3[nH]2)cc1 | 20* | 0.56 | 16* | -35 | 20* | 32* | 19* | 24 | 17* | 16 | 29*
CCCCNC1=CC(=O)C(NCCCC)=CC1=O | 4 | 0.69 | / | 9 | / | / | / | / | / | / | /
CC=C(C)C(=O)Nc1cccc(C2=NOC3(C2)CC(C(N)=O)N(C(=O)c2ccccc2)C3)c1 (configuration not stated) | / | 0.7 | / | / | / | / | / | / | / | / | /
COc1ccc2c(c1)C(=O)N1C3c4cc(Cl)ccc4OCC3C(c3ccccc3)[C@]1(C)C(=O)N2 (some centres not stated) | / | 0.72 | / | / | / | / | / | / | / | / | /
Cc1nccn1CCc1n[nH]c(=S)n1Cc1ccccc1 | 2 | 0.63 | 1 | 4 | 2 | / | / | / | / | / | /
CCCOc1ccccc1C=NNc1ccnc(=O)[nH]1 | / | 0.51 | / | / | / | / | / | / | / | / | /
COc1ccc(/C=N/NC(=O)c2ccncc2)cc1OC | 0 | / | 1 | -3 | 3 | / | / | / | / | / | /
CCn1cc(C(=O)O)c(=O)c2cc(F)c(N3CCN(C(=S)NC(=O)c4cccc(F)c4)CC3)cc21 | 42* | 0.071* | 99* | 4 | 98* | 100* | 100* | 100* | 101* | 101* | 101*
COc1cccc(C(NC(C)=O)c2ccc3cccnc3c2O)c1 (configuration not stated) | 10 | / | 8 | -6 | 10 | / | / | / | / | / | /
O=[N+]([O-])c1ccccc1C=NNc1nccs1 | / | 0.67 | / | / | / | / | / | / | / | / | /
C[C@H]1[C@H](NC(=O)C(=NOC(C)(C)C(=O)O)c2csc(N)n2)C(=O)N1S(=O)(=O)O | 100* | / | 99* | -9 | 100* | 100* | 99* | 101* | 98* | 99* | 101*
CCc1n[nH]c(=S)n1N=Cc1cc(Br)c(OC)cc1OC | / | 0.69 | / | / | / | / | / | / | / | / | /
Oc1cccc(C(Nc2nccs2)c2ccc3cccnc3c2O)c1 (configuration not stated) | 16* | 0.64 | 16* | -9 | 18* | 19* | 17* | 16 | 9 | 9 | 16
CCn1cc(C(=O)O)c(=O)c2cc(F)c(N3CCN(C(=S)NC(=O)c4ccc(F)cc4)CC3)cc21 | 99* | 0.063* | 96* | 13 | 98* | 100* | 100* | 102* | 103* | 104* | 105*
CCC(C)NC(=O)c1cn(CC)c2cc(N3CCN(C)CC3)c(F)cc2c1=O (configuration not stated) | 94* | 0.075* | 95* | / | 99* | 100* | 99* | 100* | 99* | 99* | 100*
C=CC[n+]1c(/C=C2\C=Cc3cc(C)ccc3N2CC)ccc2ccccc21 | 12* | 0.53 | 22* | -9 | 20* | 66* | 6.6* | 24 | 3 | 2 | 36*
CC(=NNC(=O)C(=O)Nc1ccc(C)cc1)c1ccncc1 | / | 0.68 | / | / | / | / | / | / | / | / | /
O=C(Nc1nnc(-c2ccccn2)o1)c1cccc(Cl)c1 | -6 | 0.57 | -7 | -6 | 0 | / | / | / | / | / | /
CCn1nc(C(=O)O)c(=O)c2cc3c(cc21)OCO3 | 53* | 0.058* | 98* | 28 | 96* | 99* | 98* | 101* | 90* | 99* | 99*
Oc1ccc2ccccc2c1N=Nc1ccccn1 | 27* | 0.74 | 31* | 4 | 26* | 27* | 25* | 25 | 23* | 27* | 30*
SMILES | phage Ecoli inh | E coli growth-1 | E coli growth-2 | Tat transport | AddAB inh | AddAB conf | RecBCD counter | Bact viability | RecBCD conf | Ecoli viability | AddAB phage OD
Oc1c(N=Nc2ccccn2)ccc2ccccc12 | 18* | 0.75 | 18* | 2 | 20* | 21* | 17* | 18 | 12* | 13 | 26*
O=C(N/N=C/c1ccc([N+](=O)[O-])o1)C1CC1 | 35* | / | 73* | 7 | 100* | 99* | 23* | 71* | 12* | 17 | 100*
CC(NC(=O)c1nc[nH]c1C(=O)NCc1ccc(CNC(=O)OC(C)(C)C)cc1)C(=O)OC(C)(C)C (configuration not stated) | / | 0.69 | / | / | / | / | / | / | / | / | /
C[C@H]1O[C@@H](n2cc(F)c(=O)[nH]c2=O)[C@H](O)[C@@H]1O | 32* | / | 42* | 6 | 36* | 41* | 25* | 38* | 47* | 31* | 53*
NC(=O)c1oc2ccccc2c1NC(=O)c1ccc(F)cc1 | 3 | 0.71 | 0 | -5 | -1 | / | / | / | / | / | /
Cc1cccc(C=NNC(=O)Cc2ccc(Cl)cc2)c1O | / | 0.68 | / | / | / | / | / | / | / | / | /
Cc1cc(C)c(S(=O)(=O)N/N=C/c2ccc([N+](=O)[O-])o2)c(C)c1 | 3 | / | / | 2 | / | / | / | / | / | / | /
COc1ccc(OC)c(NC(=O)Nc2nnc(N3CCCCC3C)s2)c1 (configuration not stated) | 13* | 0.69 | 13* | 2 | 13* | 2 | 17* | -2 | 10 | 12 | -5
